BAZ2B inh: qHTS Assay for Inhibitors of BAZ2B; AlphaScreen BAZ2B-H3K14Ac peptide displacement; Potency, µM (doses to about 114 µM), inactives show at the top dose activity change, negative = inhibition, most hits filed as inhibitors; 4.4% of 360,000 active; AID 504333, 2011; also: potency is read from the fitted curve at half-maximal effect; % is scaled to controls: 0 for no effect and ±100 for the full control effect; nearly all actives have a fitted effect of over 60% in size
Target sequence (Q9UIF8 whole entry, looked up): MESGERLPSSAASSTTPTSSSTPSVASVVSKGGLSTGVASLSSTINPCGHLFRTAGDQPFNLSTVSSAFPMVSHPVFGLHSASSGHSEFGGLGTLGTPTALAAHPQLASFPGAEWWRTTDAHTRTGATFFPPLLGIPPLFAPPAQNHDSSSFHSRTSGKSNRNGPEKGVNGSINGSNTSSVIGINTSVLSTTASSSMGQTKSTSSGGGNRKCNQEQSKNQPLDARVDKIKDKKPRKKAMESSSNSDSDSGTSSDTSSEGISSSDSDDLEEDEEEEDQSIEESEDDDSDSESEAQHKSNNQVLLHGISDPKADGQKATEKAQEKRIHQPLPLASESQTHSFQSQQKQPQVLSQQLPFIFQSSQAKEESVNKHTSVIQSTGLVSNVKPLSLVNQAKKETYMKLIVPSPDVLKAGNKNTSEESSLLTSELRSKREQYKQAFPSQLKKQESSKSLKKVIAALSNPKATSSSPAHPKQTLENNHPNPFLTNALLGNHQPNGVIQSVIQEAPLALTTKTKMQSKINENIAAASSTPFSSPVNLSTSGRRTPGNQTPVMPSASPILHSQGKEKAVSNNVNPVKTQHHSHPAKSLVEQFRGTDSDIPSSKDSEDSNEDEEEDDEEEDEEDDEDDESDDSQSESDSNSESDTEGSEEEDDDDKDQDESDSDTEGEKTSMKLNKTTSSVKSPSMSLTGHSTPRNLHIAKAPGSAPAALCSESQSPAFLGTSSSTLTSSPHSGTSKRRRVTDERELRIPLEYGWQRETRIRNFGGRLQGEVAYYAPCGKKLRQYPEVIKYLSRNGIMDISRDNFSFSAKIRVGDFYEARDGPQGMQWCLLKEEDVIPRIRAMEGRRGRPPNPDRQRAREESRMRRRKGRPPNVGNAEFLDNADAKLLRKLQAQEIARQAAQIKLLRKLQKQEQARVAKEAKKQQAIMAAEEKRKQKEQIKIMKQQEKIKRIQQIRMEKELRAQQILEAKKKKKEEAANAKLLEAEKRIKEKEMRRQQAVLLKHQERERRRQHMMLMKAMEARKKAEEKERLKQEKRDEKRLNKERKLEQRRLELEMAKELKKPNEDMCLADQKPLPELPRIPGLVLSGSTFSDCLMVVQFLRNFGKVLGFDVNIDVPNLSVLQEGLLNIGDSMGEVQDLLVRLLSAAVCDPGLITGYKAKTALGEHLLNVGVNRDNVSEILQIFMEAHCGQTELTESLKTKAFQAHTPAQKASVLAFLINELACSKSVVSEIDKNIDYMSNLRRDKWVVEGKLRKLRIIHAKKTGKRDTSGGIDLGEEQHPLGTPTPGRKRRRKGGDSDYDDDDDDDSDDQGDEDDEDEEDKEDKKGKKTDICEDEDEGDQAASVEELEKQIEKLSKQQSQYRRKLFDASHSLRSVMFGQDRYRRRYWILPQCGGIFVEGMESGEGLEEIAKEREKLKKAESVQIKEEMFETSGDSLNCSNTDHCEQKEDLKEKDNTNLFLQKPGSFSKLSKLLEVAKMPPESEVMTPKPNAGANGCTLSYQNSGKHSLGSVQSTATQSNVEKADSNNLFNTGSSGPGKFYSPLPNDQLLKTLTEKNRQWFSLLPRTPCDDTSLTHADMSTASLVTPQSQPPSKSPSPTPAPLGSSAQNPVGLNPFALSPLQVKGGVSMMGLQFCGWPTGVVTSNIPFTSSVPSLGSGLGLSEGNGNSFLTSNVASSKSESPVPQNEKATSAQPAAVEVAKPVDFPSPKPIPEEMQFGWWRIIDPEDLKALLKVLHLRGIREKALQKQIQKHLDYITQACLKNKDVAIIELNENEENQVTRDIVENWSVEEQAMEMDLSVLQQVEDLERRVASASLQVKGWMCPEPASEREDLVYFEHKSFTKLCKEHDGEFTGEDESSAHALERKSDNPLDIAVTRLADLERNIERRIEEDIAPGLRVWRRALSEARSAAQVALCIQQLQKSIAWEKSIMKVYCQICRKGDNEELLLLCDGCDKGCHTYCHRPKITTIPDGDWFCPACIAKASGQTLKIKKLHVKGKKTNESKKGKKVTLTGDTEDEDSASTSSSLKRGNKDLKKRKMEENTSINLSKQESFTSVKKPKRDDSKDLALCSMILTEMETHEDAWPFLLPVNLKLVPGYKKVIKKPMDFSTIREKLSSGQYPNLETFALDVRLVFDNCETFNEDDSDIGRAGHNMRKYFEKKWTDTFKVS
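BAZ2B (50 nM) with biotin-H3(5-23)K14Ac peptide (50 nM) in PBS pH 7.4, 0.01% Tween-20, preformed 30 min, then compound 30 min at room temperature; top concentration 110uM. AlphaScreen streptavidin donor/nickel chelate acceptor beads (10 ug/mL final), 20 min dark, signal read.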
Six1-Eya2 blk: qHTS Assay for Inhibitors of the Six1/Eya2 Interaction; activity change, % (no concentration beside the values); AlphaScreen GST-Six1/His-Eya2 binding, biochemical; active compounds read low; Homeobox protein SIX1 (Homo sapiens) + Protein phosphatase EYA2 (Homo sapiens), …; 0.56% of 360,000 active; in the data active = activity change below about -65%; inconclusive = mostly about -30% to -63%; also: % is scaled to controls: 0 for no effect and ±100 for the full control effect
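AlphaScreen with GST-Six1 and His-Eya2 (5X mix: 250 nM and 500 nM), glutathione donor and nickel acceptor beads; buffer 50 mM Tris pH 8.0, 300 mM NaCl, 1 mM TCEP; 1 h at 37 C in the dark.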
CtBP-E1A blk: qHTS Assay for Inhibitors of the CtBP/E1A Interaction. CtBP / adenovirus E1A interaction (AlphaScreen). AlphaScreen GST-E1A/His-CtBP binding, 1536-well; active compounds read low. activity change, % (no concentration beside the values). 0.49% of 340,000 active. AID 651724, 2012; in the data active = activity change below about -65%; inconclusive = mostly about -30% to -63%; also: % is scaled to controls: 0 for no effect and ±100 for the full control effect
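Steps: dispense buffer (Tris pH 8.0, NaCl 300 mM, TCEP 1 mM, BSA, Tween 20); add 5X protein mix (GST-E1A, His-CtBP, 125 nM each); pin 23 nL compound; 2 h at 37 °C, dark; add 5X beads (50 ug/mL); 1 h; read.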
HP1b chromo inh: HTS for Inhibitors of HP1-beta Chromodomain Interactions with Methylated Histone Tails | Potency, µM (titrated, usually from 114 µM), inactives show at the highest dose activity change, negative = inhibition, usual class: inhibitors | Chromobox protein homolog 1 (Homo sapiens), P83916 | AlphaScreen HP1-beta / biotin-H3K9me3 peptide binding | 0.56% of 390,000 active; also: potency is read from the fitted curve at half-maximal effect; nearly all actives have a fitted effect of over 70% in size
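AlphaScreen: HP1-beta (50 nM) preformed 30 min with biotin-H3(1-18)K9me3 peptide (50 nM) in PBS pH 7.4, 0.01% Tween-20. Compound added for 30 min at RT, then streptavidin donor/nickel chelate acceptor beads (10 ug/mL) for 30 min.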
G9a block: qHTS Assay for Inhibitors of Histone Lysine Methyltransferase G9a; 8.8% of 350,000 active; G9a H3K9 monomethylation, AlphaScreen, 2 h; AID 504332, 2011; Potency, µM (doses to about 102 µM), inactives show at the highest dose activity, negative = inhibition, actives largely listed as inhibitors; Histone-lysine N-methyltransferase EHMT2 (Homo sapiens), Q96KQ7; also: potency is read from the fitted curve at half-maximal effect; % is scaled to controls: 0 for no effect and ±100 for the full control effect; nearly all actives have a fitted effect of over 75% in size
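Step 1: enzyme (final 20 nM) with compound, 15 min RT. Step 2: substrate peptide 500 nM and SAM 20 uM, 2 h RT. Step 3: anti-H3K9me1 antibody and AlphaScreen beads, 10 min, then plate read.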
JMJD2A Tudor inh: qHTS Assay for Inhibitors of JMJD2A-Tudor Domain; AlphaScreen JMJD2A-Tudor / H3K4me3 peptide binding; Potency, µM (titrated, usually from 114 µM), for the others: at the highest dose activity change, negative = inhibition, usual class: inhibitors; 4.4% of 390,000 active; also: potency is read from the fitted curve at half-maximal effect; % is scaled to controls: 0 for no effect and ±100 for the full control effect; nearly all actives have a fitted effect of over 50% in size
The depositor's hits bear a star; ? = inconclusive; / = no result given; ! = repeats disagree; [ ] = another dose, or the depositor's remark. Sampled rows, rich in hits. Any-hit rate of the full collection: about 10%. Unless noted, calls follow the shape of the dose curve; as a rule, active = well fitted inhibition curve with a large enough effect; inconclusive = small, poorly fitted or top-dose-only effect; inactive = no such curve, though single readings can be large or run the other way.

SMILES | BAZ2B inh | Six1-Eya2 blk | CtBP-E1A blk | HP1b chromo inh | G9a block | JMJD2A Tudor inh
COc1cccc(N2CC(NC(=O)C3CCCCC3)CC2=O)c1 (centres undefined) | -14% | / | / | 44% | -14%[59 µM] | -9%
COc1cccc(/C=C/C(=C2/C(=O)N(c3ccccc3)N=C2C)c2ccc(Br)cc2)c1OC | 1.3µM* | 0 | 1 | -21% | ? | -31%
O=[N+]([O-])c1cc(C(F)(F)F)cc([N+](=O)[O-])c1Sc1n[nH]c(C(F)(F)F)n1 | -35% | -18 | -3 | 43% | / | 50µM*
CC(=O)Nc1nc(SCc2ccc(Cl)cc2Cl)n[nH]1 | -20% | 1 | 2 | 37% | 0%[59 µM] | -19%
Cc1sc(NC(=O)Nc2ccccc2)c(C(N)=O)c1C | -29% | -7 | -6 | ? | 8.9µM* | -25%
Cc1cc(O)c(C(c2cccc(Cl)c2)N2CCN(c3ccccc3)CC2)c(=O)n1Cc1ccco1 (centres undefined) | -21% | / | / | 21%[57 µM] | -50%[59 µM] | -35%
O=C(Nc1ccc(Nc2ccccc2)cc1)c1cccc(F)c1 | -15% | -17 | -14 | 5% | / | ?
N#CC1=C(N)C(C#N)(C#N)C2(CCC3(CC2)OCCO3)C2CC3(CC=C12)OCCO3 (centres undefined) | 100µM* | -13 | -25 | 33% | -2%[59 µM] | -15%
Cc1cc(N2CCOCC2)nc2ccc(NC(=O)C3CCCCC3)cc12 | / | / | / | 56% | / | -11%
COc1cc(NC(=O)c2ccc([N+](=O)[O-])o2)ccc1NC(=O)c1ccco1 | ? | -1 | / | 15% | ? | 4%
CCOc1ccccc1N1CCN(Cc2cc3c(cc2[N+](=O)[O-])OCO3)CC1 | ? | -23 | -16 | -14% | 71µM* | ?
Cc1ccc(NC(=O)CSc2nc3ccc(NC(=O)c4cccc(Cl)c4)cc3s2)c(C)c1 | -2% | / | / | 4% | -13%[59 µM] | -9%
COc1cccc(C(=O)NCCS(=O)(=O)N(C)Cc2ccccc2)c1 | 2% | 9 | 9 | 19% | 45µM* | -14%
O=C(NCc1cccs1)c1nn(-c2ccccc2)nc1CO | 0% | / | / | 8% | 1%[59 µM] | -21%
Cc1ccc(CN2CCN(CC3CC4C=CC3C4)CC2)cc1 (centres undefined) | 28µM* | 0 | -1 | ? | ? | 5.6µM*
Cc1cccc(NC(=O)CSCC(=O)Nc2cccc(S(=O)(=O)N3CCCCCC3)c2)c1 | -36% | -10 | 3 | 1% | 35µM* | -21%
COC(=O)c1c(NC(=O)c2nc3ccccc3s2)sc2c1CCN(C(C)=O)C2 | 7% | -6 | -1 | 43% | -3% | -13%
Cc1nc2nc(SCC(=O)NCc3ccccc3Cl)nn2c(C)c1Cc1ccccc1 | -2% | / | / | 36% | -4%[59 µM] | -17%
CC1=C(C(=O)Nc2ccccc2)C(c2ccncc2)n2nc(SCc3ccccc3F)nc2N1 (centres undefined) | -9% | / | / | 18% | -6%[59 µM] | -10%
Cc1oc2c(c(C)cc3oc(=O)c(CC(=O)NCc4ccc(F)cc4)c(C)c32)c1C | -11% | / | / | 8% | 3%[59 µM] | -14%
CS(=O)(=O)Nc1ccc(-c2nc3ccccc3s2)cc1 | -13% | / | / | 26% | ? | -13%
COc1cccc(/C=N/NC(=O)c2cnccn2)c1OC | -4% | -1 | 3 | 18% | 7% | 20µM*
COc1cccc(C2C=C(c3ccc(OC)cc3OC)Nc3nnnn32)c1 (centres undefined) | -1% | 1 | -16 | 83% | 45µM* | 12%
O=C(Nc1nnc(C2CCCCC2)s1)C1CC(=O)N(c2ccc(F)cc2)C1 (centres undefined) | -2% | -3 | -2 | 28% | 18%[59 µM] | 1%
CCOC(=O)c1c(NC(=O)C[n+]2ccc(Cc3ccccc3)cc2)sc(C)c1C | -27% | -4 | -3 | 1% | 45µM* | -24%
SMILES | BAZ2B inh | Six1-Eya2 blk | CtBP-E1A blk | HP1b chromo inh | G9a block | JMJD2A Tudor inh
Cc1ccc(N(C)S(=O)(=O)c2nnc(NC(=O)C3CCCCC3)s2)cc1 | 28% | / | / | 94% | -2%[59 µM] | 28%
CC1(C)CC(=O)C(C2C3=C(CC(C)(C)CC3=O)Oc3ccccc32)=C(O)C1 (centres undefined) | 16% | -5 | 0 | 52% | 71µM* | -7%
CCN(CC)CCCNC(=O)CCC(=O)NNc1nc2ccccc2c2nc(C)nn12 | ? | -21 | -24 | 13% | -30% | -24%
COc1ccc(N2CCN(C(=O)C3CCN(S(=O)(=O)c4cccc5nonc45)CC3)CC2)cc1 | 79µM* | / | / | 2% | ? | -31%
C=C1c2ccccc2NC(=O)N1c1ccc(C)cc1 | 5% | 6 | 5 | 19% | 8.9µM* | -20%
COc1ccc(C2=CC3=C(Br)C(=O)C(C)(OC(=O)C4CCCC4)C(=O)C3=CO2)cc1 (centres undefined) | 79µM* | -26 | -1 | ? | 21%[12.7 µM] | 50µM*
CCCCOc1ccc(CNC(=O)c2cccc(NC(=O)N3CCSc4ncccc43)c2)cc1 | -9% | / | / | -6% | ? | -15%
COc1cc(NC(=O)C(Cc2ccccc2)NS(=O)(=O)c2cccs2)cc(OC)c1 (centres undefined) | 3% | / | / | 12%[57 µM] | 16%[59 µM] | -18%
COc1cccc(-n2c(=O)c3c4c(sc3n(Cc3ccccc3C#N)c2=O)CCCC4)c1 | 1% | / | / | 38% | -1%[59 µM] | 3%
COc1cc(/C=N/Nc2ccc(C(=O)O)cc2)ccc1O | 50µM* | -21 | -13 | 50µM* | ? | ?
O=C(CSCc1ccccc1Cl)NNC(=S)Nc1ccccc1 | -33% | -8 | -14 | -28% | 7.9µM* | ?
Cc1ccc(CNCc2c(C(=O)O)n(Cc3ccc(C)cc3)c3cc(C)ccc23)cc1 | -36% | / | / | 1% | ? | ?
O=C(CNC(=O)c1ccco1)Nc1ccc(F)c(Cl)c1 | -12% | 3 | 18 | 29% | 9% | 0%
CCOC(=O)NNc1nncc2ccccc12 | -11% | 2 | -2 | 29% | -41%[2.33 µM] | 1%
Fc1ccccc1-c1n[nH]c(=S)n1CC1CCCO1 (centres undefined) | -12% | -3 | -6 | 44% | 27%[12.7 µM] | -11%
Cc1cc(C)nc(SCCc2ccncc2)n1 | 10% | -2 | 1 | 21% | 4µM* | 4.5µM*
CCCN(CCC)C(=S)NC(=O)c1ccc(-c2ccccc2)cc1 | ? | -9 | -12 | 16% | 30%[12.7 µM] | 50µM*
CN(C)CCOC1c2ccccc2C=Cc2ccccc21 | / | -7 | -5 | 28% | / | -18%
CCOc1ccc(N(CC)C(=O)c2cc3c(s2)-c2ccc(Cl)cc2SC3)cc1 | 1% | / | / | 90% | 10%[59 µM] | -14%
O=C(O)c1nc(NCCc2ccccc2)ncc1Cl | -18% | 7 | -6 | -9% | 35µM* | ?
S=c1[nH]ncn1/N=C/c1ccccc1 | -8% | 2 | 9 | 42% | 26%[2.33 µM] | 6.3µM*
O=C(/C=C\c1ccc(-c2ccccc2)o1)c1ccccc1 | 32µM* | 12 | 0 | ? | 10µM* | -32%
Cc1ccc2nc(-c3ccc(O)cc3)c(Nc3ccc4c(c3)OCCO4)n2c1 | -13% | 0 | -28 | 42% | 8.9µM* | -12%
